Test results published in PubChem BioAssay AID1159580 (chemical genetic matrix, 2015).
Where “and” joins values, the source holds several entries; their conditions need not be identical. Identical values can stand only once. Among all 5,500 compounds or so, about 2,000 (36%) were called active. Another 18% or so got no clear call; they are omitted. No stated cut-off is given here; in the data, active means normalized growth mostly below about 0.91 (no sharp cut-off); inconclusive means no clear call, values can overlap the other calls; inactive means mostly above about 0.92. Some of the results follow.

Test: chemical genetic growth profiling, strain panel (AID 1159580);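 further: tested at 20 µM; growth read once vehicle control cultures reached saturation at 30 °C; 1 = growth at the plate median or of vehicle wells; lower values mean less growth of the strain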
Conditions: S. cerevisiae deletion strains, growth OD

Measured: normalized growth

CC(C)(C)NCC(O)c1ccc(O)c(CO)c1 (stereo not given)
inactive: locus YAL013W, strain DEP1, active compounds read low 1 and 1.04 | locus YAL021C, strain ccr4, active compounds read low 1.02 | locus YAL026C, strain drs2, active compounds read low 1.02 | locus YAL030W, strain snc1, active compounds read low 1.02 | locus YAL040C, strain CLN3, active compounds read low 0.991 and 1.01 | locus YBL061C, strain skt5, active compounds read low 1.02 | locus YBR009C, strain hhf1, active compounds read low 0.998 | locus YBR021W, strain FUR4, active compounds read low 1.01 | locus YBR023C, strain chs3, active compounds read low 1.01 | locus YBR171W, strain sec66, active compounds read low 1.02 | locus YBR229C, strain ROT2, active compounds read low 1 | locus YBR231C, strain swc5, active compounds read low 1.01 | locus YBR279W, strain paf1, active compounds read low 1.01 | locus YCL011C, strain gbp2, active compounds read low 0.998 | locus YCL016C, strain dcc1, active compounds read low 1.02 | locus YCL029C, strain bik1, active compounds read low 1.01 | locus YCL061C, strain MRC1 (second series), active compounds read low 1 and 1.01 | locus YCL061C, strain MRC1, active compounds read low 1 | locus YCL069W, strain vba3, active compounds read low 1.02 | locus YCR088W, strain abp1, active compounds read low 1.01 | locus YDL005C, strain med2, active compounds read low 1.01 | locus YDL035C, strain GPR1, active compounds read low 1.04 | locus YDL040C, strain nat1, active compounds read low 1 | locus YDL074C, strain BRE1, active compounds read low 1.06 | locus YDL101C, strain DUN1, active compounds read low 1.01 | locus YDL134C, strain PPH21, active compounds read low 1 | locus YDL185W, strain tfp1, active compounds read low 1.02 | locus YDL192W, strain arf1, active compounds read low 1.02 | locus YDR001C, strain nth1, active compounds read low 1.01 | locus YDR069C, strain doa4, active compounds read low 0.998 | locus YDR101C, strain arx1, active compounds read low 0.972 | locus YDR137W, strain rgp1, active compounds read low 1.01 | locus YDR150W, strain NUM1, active compounds read low 1.01 | locus YDR159W, strain sac3, active compounds read low 0.99 | locus YDR162C, strain NBP2, active compounds read low 1.03 | locus YDR195W, strain ref2 0.99 | locus YDR297W, strain sur2, active compounds read low 1.01 | locus YDR318W, strain mcm21, active compounds read low 1.02 | locus YDR334W, strain swr1, active compounds read low 0.995 | locus YDR335W, strain msn5, active compounds read low 1.02 | locus YDR363W, strain ESC2, active compounds read low 1.03 | locus YDR388W, active compounds read low 1.02 | locus YDR392W, strain spt3, active compounds read low 0.981 | locus YDR502C, strain sam2, active compounds read low 1.02 | locus YEL003W, strain gim4, active compounds read low 1.01 | locus YEL037C, strain rad23, active compounds read low 1.01 | locus YEL061C, strain CIN8 (second series), active compounds read low 1 | locus YEL061C, strain CIN8, active compounds read low 1.01 | locus YER002W, strain NOP16, active compounds read low 0.988 and 1.03 | locus YER015W, strain faa2, active compounds read low 1.02 | locus YER016W, strain bim1, active compounds read low 1.03 | locus YER110C, active compounds read low 1.02 | locus YER111C, strain swi4, active compounds read low 1.01 | locus YER155C, strain BEM2 (second series), active compounds read low 0.982 | locus YER155C, strain BEM2, active compounds read low 1.01 | locus YER167W, strain BCK2, active compounds read low 1.02 | locus YFR010W, strain ubp6, active compounds read low 1.01 | locus YGL078C, strain dbp3, active compounds read low 1.03 | locus YGL086W, strain mad1, active compounds read low 1.01 | locus YGL167C, strain pmr1, active compounds read low 1.02 | locus YGL173C, strain kem1, active compounds read low 1.01 | locus YGL227W, strain vid30, active compounds read low 0.989 | locus YGL240W, strain doc1, active compounds read low 1.02 | locus YGL248W, strain PDE1, active compounds read low 0.998 | locus YGL253W, strain hxk2, active compounds read low 1.01 | locus YGR078C, strain PAC10, active compounds read low 1.02 | locus YGR135W, strain pre9, active compounds read low 1.06 | locus YGR229C, strain SMI1, active compounds read low 1.02 and 1.05 | locus YGR252W, strain gcn5, active compounds read low 1.12 | locus YHR013C, strain ard1, active compounds read low 1.01 | locus YHR027C, strain rpn1, active compounds read low 1.01 | locus YHR030C, strain SLT2, active compounds read low 1.01 and 1.03 | locus YHR079C, strain IRE1 (second series), active compounds read low 1.01 | locus YHR079C, strain IRE1, active compounds read low 1.03 | locus YHR094C, strain hxt1, active compounds read low 1.02 | locus YHR129C, strain ARP1, active compounds read low 1.02 | locus YHR142W, strain chs7, active compounds read low 1 | locus YHR200W, strain rpn10, active compounds read low 1.02 | locus YIL066C, strain RNR3, active compounds read low 1.01 | locus YIL073C, strain SPO22, active compounds read low 1.1 | locus YIL125W, strain kgd1, active compounds read low 1.01 | locus YIR030C, strain dcg1, active compounds read low 1.02 | locus YJL092W, strain hpr5, active compounds read low 1.01 | locus YJL095W, strain BCK1 (second series), active compounds read low 1.03 | locus YJL095W, strain BCK1, active compounds read low 1.01 and 1.03 | locus YJL115W, strain asf1, active compounds read low 1.04 | locus YJL129C, strain trk1, active compounds read low 1 | locus YJL134W, strain LCB3, active compounds read low 1.02 | locus YJL154C, strain vps35, active compounds read low 1.02 | locus YJL164C, strain tpk1, active compounds read low 1 | locus YJL166W, strain qcr8, active compounds read low 0.999 | locus YJL168C, strain set2, active compounds read low 1.01 | locus YJL187C, strain SWE1 (second series), active compounds read low 0.996 | locus YJR043C, strain POL32, active compounds read low 1.03 | locus YJR066W, strain TOR1, active compounds read low 0.979
